Assay results reported in PubChem BioAssay AID485290 (National Center for Advancing Translational Sciences (NCATS), 2010).
The whole screen tested about 350,000 compounds, of which about 990 (0.28%) were called active. Where a call stands in place of a potency, no number is given. Another 2% or so got no clear call; they are omitted. The call rests on the fitted dose curve; in most records, active means well fitted inhibition curve with a large enough effect; inconclusive means small, poorly fitted or top-dose-only effect; inactive means no such curve, though single readings can be large or run the other way. This excerpt belongs to a sample that is enriched for actives.

These molecules were tested against Tyrosyl-DNA phosphodiesterase 1 (Homo sapiens) (UniProt Q9NUW8) (assay: qHTS Assay for Inhibitors of Tyrosyl-DNA Phosphodiesterase (TDP1)). Conditions: recombinant TDP1, AlphaScreen DNA substrate cleavage; series mostly up to 130 µM.
Chain of Tyrosyl-DNA phosphodiesterase 1 (Homo sapiens) (Q9NUW8 whole entry, looked up): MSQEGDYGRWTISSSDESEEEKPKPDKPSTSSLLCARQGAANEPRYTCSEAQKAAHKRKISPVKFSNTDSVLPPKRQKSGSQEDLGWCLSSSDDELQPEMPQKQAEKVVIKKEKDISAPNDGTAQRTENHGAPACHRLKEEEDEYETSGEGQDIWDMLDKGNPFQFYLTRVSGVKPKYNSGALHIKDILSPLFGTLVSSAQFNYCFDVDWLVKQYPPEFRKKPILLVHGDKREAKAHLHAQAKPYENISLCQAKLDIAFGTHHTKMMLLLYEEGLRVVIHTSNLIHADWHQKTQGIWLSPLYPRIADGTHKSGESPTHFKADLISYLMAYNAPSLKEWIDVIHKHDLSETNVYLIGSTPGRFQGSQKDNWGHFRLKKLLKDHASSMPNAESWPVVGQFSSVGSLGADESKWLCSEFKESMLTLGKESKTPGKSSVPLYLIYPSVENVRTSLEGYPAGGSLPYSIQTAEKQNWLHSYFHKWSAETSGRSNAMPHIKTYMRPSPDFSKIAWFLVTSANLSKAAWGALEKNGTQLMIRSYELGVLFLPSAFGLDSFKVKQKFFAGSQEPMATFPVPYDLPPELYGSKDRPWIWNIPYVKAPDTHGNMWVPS
Summary of the method: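 Compounds were preincubated with Tdp1 (1 nM final) for 15 min at room temperature before substrate (15 nM final) started a 5 min reaction; beads (10 ug/ml final) were then added for 10 min before AlphaScreen detection.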
Further: nearly all actives have a fitted effect of over 40% in size.
Potency means the concentration at half of the fitted maximal effect.

SMILES	Potency
CCc1ccccc1NC(=O)c1ccc2nc(CCc3ccccc3)oc2c1	inactive
Cc1cccc(N2CCN(C(=O)c3cccc(S(=O)(=O)N4CCc5ccccc5C4)c3)CC2C)c1 (configuration not stated)	inactive
O=S(=O)(c1cccc(C(F)(F)F)c1)N1CCN(c2nc(-c3cccs3)nc3ccccc23)CC1	inactive
Cc1ccnc2nc(C(=O)OCC(=O)N(CC(C)C)CC(C)C)nn12	inactive
CCOC(=O)C1=NOC(Cn2cc(C(C)=O)c(=O)[nH]c2=O)C1 (configuration not stated)	inactive
O=C(CCC1CCCN(C(=O)Cc2ccc(F)cc2)C1)N1CCN(c2ccccn2)CC1 (configuration not stated)	inactive
C=CCn1c(CSc2nc3ccccc3s2)nnc1SCC(=O)NCc1ccco1	50.1 µM (active)
CC(=O)NCc1ccc(-c2csc(NC(=O)CCCc3nc4ccccc4c(=O)[nH]3)n2)cc1	inactive
COc1ccc(S(=O)(=O)NCC(c2ccc(N(C)C)cc2)N2CCc3ccccc32)cc1OC (configuration not stated)	inactive
CO[C@@]12[C@@H](COC(N)=O)C3=C(C(=O)C(C)=C(N)C3=O)N1C[C@@H]1N[C@@H]12	35.5 µM (active)
Cc1cccc(N2CCN(S(=O)(=O)c3ccc4[nH]c(=O)c(=O)[nH]c4c3)CC2C)c1 (configuration not stated)	35.5 µM (active)
Cc1cc(C(=O)OCC(=O)N2c3ccccc3NC(=O)C2(C)C)c(C)n1-c1ccccc1	inactive
CN1C(=O)/C(=C/c2ccco2)SC1=Nc1cccc(C(=O)O)c1	25.1 µM (active)
CCC1(C)CC(=O)c2c(ccc3oc(C(=O)Nc4ccc(C(C)=O)cc4)c(C)c23)O1 (configuration not stated)	inactive
O=C1CCCC2=C1[C@@]1(CCC(c3ccccc3)C1)N=C(Nc1nc3ccccc3o1)N2 (some centres not stated)	inactive
CC(=O)NC(c1cccs1)c1cc(Cl)c2cccnc2c1O (configuration not stated)	inactive
O=C(CCCCCNC(=O)c1ccccc1)N/N=C/c1ccccc1	inactive
Cc1cc(/C=C2\SC(=Nc3ccc(N4CCOCC4)cc3)N(C)C2=O)c(C)n1-c1cccnc1	inactive
Oc1ccc(/C=C/c2c(F)cccc2F)c2cccnc12	inactive
Cc1ccc(C(=O)NC2CCN(C#N)CC2)cc1	inactive
COC(=O)c1ccccc1NC(=O)c1ccc(C#N)cc1	inactive
COc1ccc(NC(=O)c2sc3nc[nH]c(=O)c3c2C)cc1	inactive
O=C(CSc1nc2ccc(Nc3nc(N4CCOCC4)nc(N4CCOCC4)n3)cc2s1)NCc1ccco1	inactive
COc1cccc(-n2c(N)cc(=O)nc2SCC(=O)Nc2cc(C)on2)c1	inactive
COc1ccc(CCc2nc(-c3cccs3)no2)cc1	89.1 µM (active)
Cc1ccc(C)c(N2C(=O)N(Cc3c(F)cccc3Cl)c3ccccc3S2(=O)=O)c1	inactive

SMILES	Potency
O=C(COC(=O)C12CC3CC(CC(C3)C1)C2)NCc1ccco1	inactive
CC(C)COC(=O)c1ccc(NC(=O)C2C3C=CC(C3)C2C(=O)O)cc1 (configuration not stated)	inactive
O=C(O)CCC(=O)N(Cc1cccs1)Cc1cccs1	70.8 µM (active)
CCOC(=O)c1ccccc1NC(=O)CSc1nc2ccccc2c(=O)[nH]1	inactive
CCCNC(=O)CN(Cc1ccccc1F)S(=O)(=O)c1ccc(C)cc1	inactive
Cc1cc(=O)oc2cc(OC(C)C(=O)Nc3ccc(N4CCOCC4)cc3)ccc12 (configuration not stated)	inactive
COc1cccc(Cn2c(SCc3ccc(C(=O)N4CCC(C)CC4)cc3)nc3ccncc32)c1	inactive
COc1ccc(CCNc2ncnc3c2cnn3-c2ccc(C)cc2)cc1	inactive
O=C(CCNC(=O)c1ccccc1Cl)NN=Cc1ccco1	inactive
Cc1cc(C)cc(C(=O)NC2C(=O)N3C(C(=O)O)=C(CSc4nnc(C)s4)CSC23)c1 (configuration not stated)	inactive
COc1ccc(C2Nc3ccccc3C(=O)N2Cc2ccccc2)cc1COc1ccc(C(N)=O)cc1 (configuration not stated)	inactive
O=C(NCc1ccccn1)c1ccc2nc(-c3ccco3)c(-c3ccco3)nc2c1	8.91 µM (active)
Brc1nc2ncnc(NCc3ccco3)c2[nH]1	inactive
Cc1cc(C)c2nc(-c3ccco3)cc(C(=O)O)c2c1	3.55 µM (active)
COc1ccc(C2Nc3ccc(NC(=O)COC(C)=O)cc3C(=O)N2Cc2ccccc2)cc1COc1ccc(NC(C)=O)cc1 (configuration not stated)	inactive
CN(C)c1ccc(C(=O)NCC(=O)OC(C(=O)Nc2cc(C(F)(F)F)ccc2Cl)c2ccccc2)cc1 (configuration not stated)	inactive
COc1cccc(OC2=NS(=O)(=O)c3ccccc32)c1	inactive
O=C1c2ccccc2C(=O)N1c1ccc(S(=O)(=O)N2CCOCC2)c2ccccc12	inactive
COC(=O)c1ccc(NC(=O)c2cnn(-c3ccc(Cl)cc3)c2C2CCN(C(=O)OC(C)(C)C)CC2)cc1	inactive
Cc1cc(C)c(C#N)c(N2CCC(C(N)=O)CC2)n1	inactive
O=C(Nc1nc(-c2cccnc2)cs1)c1ccccc1F	inactive
COC(=O)c1cc(NC(=O)C2C3C=CC(C3)C2C(=O)O)cc(C(=O)OC)c1 (configuration not stated)	inactive
O=C(CNC(=O)c1ccccc1)OC(C(=O)Nc1cc([N+](=O)[O-])ccc1F)c1ccccc1 (configuration not stated)	inactive
O=C1N/C(=C/c2cccn2-c2ccccc2)C(=O)N1c1cccc(Cl)c1	inactive
Cc1cccc(N2CCN(c3ccc(C(=O)O)cc3NC(=O)c3ccccc3F)CC2C)c1 (configuration not stated)	inactive
CN(CCOc1ccccc1)C(=O)c1cc(-c2ccco2)nc2ccccc12	inactive
